Gal4-VP16 FLuc = Gal4-VP16 reporter inhibition counter-screen; Drosophila S2 Gal4-VP16 UAS-luciferase, luminescence, 20 h; Potency, µM (doses to about 53.6 µM), without a hit: at the top dose activity, negative = inhibition, most hits filed as inhibitors; actives 3.5% (n = 310,000); AID 2546;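 also: Gal4-VP16 expression switched on by copper sulfate through the metallothionein promoter; potency is read from the fitted curve at half-maximal effect; nearly all actives have a fitted effect of over 50% in size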
Coupling enz = inhibits coupling enzyme system, counter-screen for aldolase hits; actives 0.67% (n = 290,000); coupling enzyme system counterscreen, AmpLite Red fluorescence; AID 2472; activity change, negative = inhibition, % at 58.2 µM, hits read low; in the data active = activity change below about -30%
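First, compound is pin-transferred into glyceraldehyde-3-phosphate coupling-enzyme reagent at 57.5 uM final and held 10 min at RT. Next, substrate, coupling system and AmpLite Red are added. After 20 min RT, fluorescence (525/598 nm) is read.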
TrxR1 substrate = rat thioredoxin reductase 1 substrate activity. O89049. purified TrxR1 substrate turnover, NADPH consumption readout. Potency, µM (top dose mostly 114 µM), inactives show at the top dose activity change, negative = substrate turnover. actives 0.01% (n = 390,000). AID 588456; also: potency is read from the fitted curve at half-maximal effect; nearly all actives have a fitted effect of over 50% in size
Target sequence (O89049 whole entry, looked up): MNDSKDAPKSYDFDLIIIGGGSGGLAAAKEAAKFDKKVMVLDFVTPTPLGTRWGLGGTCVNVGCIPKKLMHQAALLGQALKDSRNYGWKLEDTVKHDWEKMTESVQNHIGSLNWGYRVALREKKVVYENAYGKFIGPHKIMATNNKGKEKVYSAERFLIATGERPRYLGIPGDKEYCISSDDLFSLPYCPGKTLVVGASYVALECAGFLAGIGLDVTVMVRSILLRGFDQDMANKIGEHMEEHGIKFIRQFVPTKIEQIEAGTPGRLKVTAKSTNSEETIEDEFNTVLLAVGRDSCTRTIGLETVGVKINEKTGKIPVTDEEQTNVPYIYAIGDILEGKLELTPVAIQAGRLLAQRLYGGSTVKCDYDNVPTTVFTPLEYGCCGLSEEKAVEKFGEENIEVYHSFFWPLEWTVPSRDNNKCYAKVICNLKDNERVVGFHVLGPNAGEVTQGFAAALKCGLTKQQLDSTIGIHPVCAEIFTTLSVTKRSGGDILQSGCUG
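Rat TrxR1, dispensed at 90 nM, was prereduced with 400 uM NADPH (final) for 5 min at ~22 deg C, then incubated with compound 15 min before 400 uM selenite. A first-read NADPH fluorescence drop versus no-compound background flagged substrates.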
GALK inh = inhibitors of human galactokinase; P51570; Potency, µM (top dose mostly 57.5 µM), inactives show at the top dose activity change, negative = inhibition, usual class: inhibitors; Purified GALK, Kinase-Glo residual ATP luminescence; AID 1868; actives 0.007% (n = 270,000); also: potency is read from the fitted curve at half-maximal effect
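Compounds were pin-transferred into ATP buffer (35 uM final), then GALK plus galactose (5 nM, 100 uM final) was added. After 1 h at room temperature, Kinase-Glo Plus was added and luminescence read after 10 min.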
TrxR1 inh = blocks rat thioredoxin reductase 1; O89049; recombinant rTrxR1, NADPH fluorescence consumption, selenite substrate; Potency, µM (titrated, usually from 114 µM), without a hit: at the highest dose activity change, negative = inhibition, most hits filed as inhibitors; actives 1% (n = 390,000); AID 588453; also: potency is read from the fitted curve at half-maximal effect; nearly all actives have a fitted effect of over 65% in size
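Rat TrxR1 (90 nM in the dispensed reagent) was pre-reduced with 400 uM NADPH for 5 min at room temperature, then incubated with compound for 15 min. After 400 uM selenite was added, NADPH fluorescence (Ex 340/Em 450 nm) was followed for 8 min.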
RORg inh = ROR gamma (mouse) transcription inhibition | P51450 | Drosophila S2 Gal4-RORgamma UAS-luciferase reporter, 20 h | Potency, µM (highest dose often 53.6 µM), for the others: at the top dose activity change, negative = inhibition, usual class: inhibitors | actives 5.4% (n = 310,000) | AID 2551; also: potency is read from the fitted curve at half-maximal effect; nearly all actives have a fitted effect of over 60% in size
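A Gal4/UAS one-hybrid system in insect cells: metallothionein-promoter Gal4–ROR gamma fusion plus Photinus luciferase reporter. Copper sulfate 700 uM final, 20 hr ambient incubation, luminescent detection after 10 min with reagent.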
* hit, by the source's call; ? = inconclusive; nt = not tested or not shown; [ ] = dose if it differs, or a comment. Most compounds without a hit are left out; they make up all but 5.9% or so of the library. Unless noted, calls follow the shape of the dose curve; as a rule, active = well fitted curve in the direction sought with a large enough effect; inconclusive = small, poorly fitted or top-dose-only effect, or another doubt; inactive = no such curve, though single readings can be large; an effect the other way counts as inactive or inconclusive. % is scaled to controls: 0 for no effect and ±100 for the full control effect.

SMILES	Gal4-VP16 FLuc	Coupling enz	TrxR1 substrate	GALK inh	TrxR1 inh	RORg inh
COc1ccc(CNC(=S)Nc2ccccc2)cc1Cl	?	-0.4	-4.7%	5.3%	-13.4%	?
CC1(C(=O)Nc2ccc3ccccc3c2)CC1(Br)Br (stereo not drawn)	?	-4.1	7.2%[57.1 µM]	3.7%	31.5%[57.1 µM]	11.2µM*
COc1ccc(C(C)=O)cc1CN(C)C	8.9%	-4.6	3.4%	-0.6%	8.91µM*	-8.3%
CN(C)c1ccc(/C=C/c2ccc3c4ccccc4ccc3[n+]2-c2ccccc2)cc1	?	-2.3	23.1%	7.4%	-0.9%[57.1 µM]	1.41µM*
CCN1c2ccccc2-c2nc(SCC(=O)NCc3ccccc3)ncc2S1(=O)=O	nt	nt	4.7%[57.1 µM]	nt	7.7%[57.1 µM]	nt
O=C1CCCC2=C1C(c1ccc(O)c(O)c1)c1c(ccc3ncccc13)N2 (stereo not drawn)	-4.9%	-72.3*	4.6%[57.1 µM]	8.8%	-48.5%	17.3%
COc1ccc(N2C3=C(CC4=C2CC(C)(C)CC4=O)C(=O)CC(C)(C)C3)cc1	-1.3%	-48.1*	-0.2%	3.2%	?	5.4%
CCOC(=O)Cc1csc(NC(=S)NC(=O)c2ccc(F)cc2)n1	?	-0.9	-7.4%	-1.2%	-10.4%	11.2µM*
CN(C)c1ccc(-c2nc3cc(N)ccc3o2)cc1	7.08µM*	-1.5	66.9%	-0.7%	-16.0%	7.94µM*
CC(C)Cn1c(=S)[nH]c2ccccc2c1=O	4.47µM*	0.3	-5.4%	-2.5%	7.2%	1.12µM*
CCn1ccnc1CNC(=O)CC1C(=O)NCCN1Cc1ccccc1F (stereo not drawn)	7.4%	-0.5	-1.5%	5.0%	4.0%	-25.0%
COc1ccc(CCNC(=S)NC(=O)c2ccccc2)cc1OC	7.08µM*	-4.1	6.3%	-3.4%	?	4.47µM*
CCC1=NN(C(=O)Cc2ccc(OC)c(OC)c2)C(O)(C(F)(F)F)C1 (stereo not drawn)	?	2.5	3.9%	1.7%	5.6%	15.8µM*
Cc1cc(S(=O)(=O)ON2C(=O)c3ccccc3C2=O)ccc1F	12.6µM*	-1.2	25.2%	-0.1%	?	?
Cc1cccc(NC(=S)NC(=O)c2ccco2)c1C	11.2µM*	nt	-13.0%	-4.3%	?	3.55µM*
COc1cc(NC(=O)CC2C(=O)N(c3cccc(C)c3)C(=O)N2Cc2ccco2)cc(OC)c1 (stereo not drawn)	nt	nt	-6.3%	nt	-16.7%	nt
CCN(CC)C(=O)c1[nH]cnc1C(=O)N[C@@H](C)C(=O)OCc1ccccc1	-6.5%	-0.6	-1.8%	-0.1%	12.0%	-23.9%
CC(=O)Nc1ccc(S(=O)(=O)Nc2cc(C)cn(Cc3ccccc3)c2=O)cc1	-22.3%	-16.5	4.2%[57.1 µM]	-1.6%	-5.8%[57.1 µM]	?
O=C(CSc1nc2ccccc2n1CCc1ccccc1)N1CCOCC1	-0.9%	-1.5	-5.6%	1.7%	?	64.6%
CCN(CC)c1ccc2cc(-c3nc4ccccc4[nH]3)c(=O)oc2c1	-6.7%[0.365 µM]	-8.0	-10.7%	0.3%	-12.3%	2.82µM*
Cc1cc(C)n(-c2ccc(C(=O)NC3=NCCS3)cc2)n1	0.8%	-1.1	-1.5%	1.0%	25.7%	-18.2%
COc1ccc(C(=O)N/N=C(\c2ccccc2)c2ccccn2)cc1	0.501µM*	6.8	-8.5%	0.5%	-2.3%	0.708µM*
COc1ccccc1NC(=S)NCc1cccs1	-27.3%	0.5	-3.8%	2.2%	-14.3%	?
O=Cc1ccc(-c2cccs2)s1	nt	nt	82.1%[11.4 µM]	nt	137.3%[11.4 µM]	nt
Cc1cc([N+](=O)[O-])ccc1NCc1ccco1	9.2%	1.8	0.4%	1.2%	24.7%	14.6%
SMILES	Gal4-VP16 FLuc	Coupling enz	TrxR1 substrate	GALK inh	TrxR1 inh	RORg inh
CCOc1cc(Br)cc(/C=N/NC(=O)c2cccnc2)c1O	1µM*	-1.2	?	-0.5%	-7.7%	0.794µM*
COc1ccc(OC)c(Nc2nc(=O)c3cccnc3s2)c1	3.16µM*	-7.3	-6.4%	-0.6%	-11.1%	4.47µM*
COc1cccc(Cn2c(=O)cc(C)c3c(C)nn(C)c32)c1	nt	nt	5.6%[57.1 µM]	nt	16.9%[57.1 µM]	nt
COc1ccc(-n2c(-c3ccc(Br)cc3)c[n+]3c2CCCCC3)cc1	?	1.2	3.0%	1.3%	14.7%[57.1 µM]	?
COc1cccc(-n2c(SCC(=O)c3ccc(Cl)cc3)nc3c([nH]c4ccccc43)c2=O)c1	nt	nt	-1.0%[57.1 µM]	nt	10.5%[57.1 µM]	nt
NNC(=O)c1cccc(COc2ccc3c(c2)CCC3)c1	5.01µM*	-0.5	-3.9%	nt	-8.9%	3.16µM*
O=C(CSC1=NNC(c2ccccn2)S1)Nc1cccc(Cl)c1 (stereo not drawn)	12.6µM*	0.5	3.4%[57.1 µM]	-0.8%	-6.8%[57.1 µM]	3.55µM*
Cc1cc2occ(CC(=O)NC3=NCCS3)c2cc1C(C)C	12.6µM*	0.0	4.3%	9.4%	27.4%	-137.2%
Cc1ccccc1/C=N/Nc1nc2ccccc2c(=O)n1O	?	-1.2	0.1%	nt	5.6%	7.08µM*
CN(Cc1ccco1)c1ncnc2ccc(-c3cccc(C#N)c3)cc12	2.9%	-5.7	nt	nt	nt	-11.1%
COc1cccc(C(=O)/C=C/Nc2cccc(O)c2)c1	1.26µM*	-0.7	-4.4%	4.5%	-4.8%	7.94µM*
CCc1cc(C(=O)c2ccc(OC)cc2)c(NC(=O)CCC(=O)O)s1	4.7%	9.1	17.2%[57.1 µM]	-2.5%	6.4%[57.1 µM]	?
C[C@@H]1CCC[C@H](C)N1NC(=O)c1ccc(Cl)c(S(N)(=O)=O)c1	-5.5%	-1.0	-8.2%	3.7%	-16.2%	10.3%
COc1ccc(NC(=O)C2=NN(C3CCS(=O)(=O)C3)C(=O)CC2)cn1 (stereo not drawn)	2.0%[10 µM]	-42.1*	-2.9%	-1.1%	5.7%	7.7%
Cc1ccc(/C=C/C(=O)NCc2ccco2)o1	-4.2%	0.3	nt	0.0%	nt	26.8%
O=C(Nc1ccc(-c2nc3cccnc3s2)cc1)C1CCCO1 (stereo not drawn)	11.2µM*	0.2	347.9%[57.1 µM]	nt	-44.5%	17.8µM*
Cc1ccc2c(CC(=O)NC3=NCCS3)coc2c1	?	4.3	-7.6%	-1.9%	0.6%	?
CCOc1cc(/C=N/Nc2cc(C)nc(-n3nc(C)cc3C)n2)ccc1O	17.8µM*	-0.4	-6.2%	5.4%	1.8%	?
CN(C)c1nc(-c2ccccn2)nnc1-c1ccccc1	1.2%	-1.1	6.9%[0.457 µM]	1.2%	7.5%[57.1 µM]	-27.5%
c1ccc(-c2onc(-c3ccco3)c2-c2ccc3c(c2)OCO3)cc1	2.6%	-0.8	8.2%	nt	50.1µM*	-13.2%
